From the supplement of paper PMC10849652
The full data set covers some 7,900 targets. This sample favours those with a hit. About 0.6% of all pairs of compound and target were hits.

Tests used:
Test in all cases: log2 fold change, soluble protein after heating vs DMSO (PISA); higher = thermal stabilisation; K562 cells, 10 uM, 30 min; active = over 0.2 and 3.5 SD of the protein, either way, in both replicates (recomputed)
[1] = compound: C1=CC=C(C=C1)[C@H](COC2=CC3=C(C=C2)NC(=O)N3)NC(=O)C4=CC=CN(C4=O)CC5=CC(=C(C=C5)F)F
Outline: (§1)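 K562 cells at 2×10^6 cells/mL were exposed to 10 μM compound for 30 min, then aliquots were heated for 3 min across 48°C-58°C, pooled, and extracted in PBS containing 0.5% NP-40 at 4°C. The supernatant after 21,000xg for 90 min was taken as soluble protein and measured by TMTpro 16plex LC-MS/MS with channel sums equalised. Thermal stability is reported relative to control samples, with values from duplicates. Fold changes are given on a log2 scale.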

[2] = compound: CC1=C(SC2=C1C(=N[C@H](C3=NN=C(N32)C)CC(=O)N)C4=CC=C(C=C4)Cl)C
Outline: as §1

[3] = compound: CC1=C2C(=CC=C1)N=C(N(C2=O)C3=CC=CC=C3C)CN4C=NC5=C(N=CN=C54)N
Outline: as §1

[4] = compound: Cc1sc2c(c1C)C(c1ccc(Cl)cc1)=N[C@@H](CC(=O)OC(C)(C)C)c1nnc(C)n1-2
Outline: as §1

[5] = compound: c1ccc([C@@H]2C[C@H]2NC2CCNCC2)cc1
Outline: as §1

Measured: log2 fold change

CPSF1 (UniProt Q10570)
inactive: [1] -0.012 | [2] -0.049 | [3] -0.017 | [4] 0.132 | [5] 0.006

CD151 (UniProt P48509)
inactive: [1] -0.126 | [2] 0.049 | [3] 0.031 | [4] -0.046 | [5] 0.101

CD55 isoform 7 (UniProt P08174)
inactive: [1] 0.026 | [2] -0.058 | [3] -0.009 | [4] -0.066 | [5] -0.049

CDK8 (UniProt P49336)
inactive: [1] 0 | [2] -0.043 | [3] 0.018 | [4] 0.035 | [5] -0.129

CDC123 (UniProt O75794)
Chain of UniProt O75794 (O75794 whole entry, looked up): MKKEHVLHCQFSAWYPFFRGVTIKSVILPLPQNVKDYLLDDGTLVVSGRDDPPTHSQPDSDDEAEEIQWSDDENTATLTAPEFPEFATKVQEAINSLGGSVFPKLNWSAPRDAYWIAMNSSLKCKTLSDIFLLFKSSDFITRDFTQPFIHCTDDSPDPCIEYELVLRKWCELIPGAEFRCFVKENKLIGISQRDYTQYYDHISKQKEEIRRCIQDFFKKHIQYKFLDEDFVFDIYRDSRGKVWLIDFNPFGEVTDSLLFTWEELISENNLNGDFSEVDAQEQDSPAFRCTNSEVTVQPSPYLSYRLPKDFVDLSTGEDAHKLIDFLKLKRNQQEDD
inactive: [1] -0.036 | [2] 0 | [3] 0.03 | [4] -0.018 | [5] -0.029

CHMP4C (UniProt Q96CF2)
inactive: [1] -0.002 | [2] 0.169 | [3] 0.045 | [4] 0.051 | [5] 0.03

CCDC59 (UniProt Q9P031)
inactive: [1] 0.012 | [2] -0.177 | [3] -0.214 | [4] 0.165 | [5] 0.052

CFAP36 isoform 2 (UniProt Q96G28)
inactive: [1] -0.042 | [2] 0.01 | [4] -0.009 | [5] -0.158
active: [3] 0.383

CNOT4 isoform 6 (UniProt O95628)
inactive: [1] -0.019 | [2] 0.012 | [3] 0.068 | [4] -0.01 | [5] 0.018

CHERP (UniProt Q8IWX8)
inactive: [1] -0.023 | [2] -0.07 | [3] 0.008 | [4] 0.101 | [5] 0.018

CLINT1 (UniProt Q14677)
inactive: [1] 0.063 | [2] 0.131 | [3] -0.005 | [4] -0.009 | [5] 0.157

COPS8 (UniProt Q99627)
inactive: [1] 0.002 | [2] 0.086 | [3] 0.039 | [4] -0.123 | [5] -0.014

CRMP1 isoform 2 (UniProt Q14194)
inactive: [1] -0.014 | [2] 0.074 | [3] -0.066 | [4] 0.002 | [5] -0.006

COCH (UniProt O43405)
Chain of UniProt O43405 (O43405 whole entry, looked up): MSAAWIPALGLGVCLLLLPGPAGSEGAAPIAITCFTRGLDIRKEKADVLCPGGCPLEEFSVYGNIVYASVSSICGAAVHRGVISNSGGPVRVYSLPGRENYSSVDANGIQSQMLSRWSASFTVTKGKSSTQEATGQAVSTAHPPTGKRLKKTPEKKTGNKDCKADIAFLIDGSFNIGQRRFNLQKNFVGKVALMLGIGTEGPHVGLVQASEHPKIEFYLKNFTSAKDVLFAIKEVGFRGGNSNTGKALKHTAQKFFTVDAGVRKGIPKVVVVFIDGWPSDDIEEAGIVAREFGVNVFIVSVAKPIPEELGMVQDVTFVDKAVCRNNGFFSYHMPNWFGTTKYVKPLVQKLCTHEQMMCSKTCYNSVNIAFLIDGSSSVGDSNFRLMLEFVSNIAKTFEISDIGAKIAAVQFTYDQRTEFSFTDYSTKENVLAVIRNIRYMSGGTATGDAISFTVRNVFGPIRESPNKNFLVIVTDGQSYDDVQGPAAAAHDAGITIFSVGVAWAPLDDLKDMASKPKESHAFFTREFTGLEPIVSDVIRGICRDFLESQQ
inactive: [1] 0.006 | [2] 0.061 | [3] -0.193 | [4] 0.144 | [5] 0.006

CDK1 (UniProt P06493)
inactive: [1] -0.019 | [2] 0.036 | [3] 0.003 | [4] 0.019 | [5] 0.037

CKS1B (UniProt P61024)
inactive: [1] -0.004 | [2] 0.056 | [3] 0.024 | [4] -0.067 | [5] -0.02

CPSF3 (UniProt Q9UKF6)
inactive: [1] -0.016 | [2] 0.024 | [3] 0.036 | [4] -0.026 | [5] 0.009

CDAN1 (UniProt Q8IWY9)
inactive: [1] -0.035 | [2] -0.049 | [3] 0.051 | [4] 0.091 | [5] 0.022

COA6 isoform 2 (UniProt Q5JTJ3)
Chain of UniProt Q5JTJ3 (Q5JTJ3 whole entry, looked up): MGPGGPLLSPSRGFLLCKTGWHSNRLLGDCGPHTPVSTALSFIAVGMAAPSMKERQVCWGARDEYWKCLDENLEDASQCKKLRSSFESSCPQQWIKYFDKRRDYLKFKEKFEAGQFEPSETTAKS
inactive: [1] 0.06 | [2] 0.08 | [3] 0.038 | [4] -0.06 | [5] -0.015

CLPTM1L (UniProt G5E9Z2)
inactive: [1] -0.22 | [2] 0.148 | [3] -0.012 | [4] -0.07 | [5] -0.1

CSK (UniProt P41240)
inactive: [1] -0.096 | [2] 0.051 | [3] 0.057 | [4] 0.011 | [5] -0.032

CAMSAP1 isoform 3 (UniProt Q5T5Y3)
inactive: [1] -0.06 | [2] 0.083 | [3] 0.221 | [4] 0.016 | [5] 0.02

CSNK2A1 (UniProt P68400)
inactive: [1] 0.018 | [2] 0.033 | [3] 0.018 | [4] -0.008 | [5] 0.02

CLTB (UniProt P09497)
inactive: [1] 0.021 | [2] -0.01 | [3] -0.016 | [4] -0.01 | [5] -0.02

CRK (UniProt P46108)
inactive: [1] 0 | [2] 0.013 | [3] 0.005 | [4] 0.028 | [5] -0.01

CNN2 (UniProt Q99439)
inactive: [1] -0.061 | [2] 0.011 | [3] 0.039 | [4] 0.007 | [5] 0.01

CCDC57 (UniProt Q2TAC2)
Chain of UniProt Q2TAC2 (Q2TAC2 whole entry, looked up): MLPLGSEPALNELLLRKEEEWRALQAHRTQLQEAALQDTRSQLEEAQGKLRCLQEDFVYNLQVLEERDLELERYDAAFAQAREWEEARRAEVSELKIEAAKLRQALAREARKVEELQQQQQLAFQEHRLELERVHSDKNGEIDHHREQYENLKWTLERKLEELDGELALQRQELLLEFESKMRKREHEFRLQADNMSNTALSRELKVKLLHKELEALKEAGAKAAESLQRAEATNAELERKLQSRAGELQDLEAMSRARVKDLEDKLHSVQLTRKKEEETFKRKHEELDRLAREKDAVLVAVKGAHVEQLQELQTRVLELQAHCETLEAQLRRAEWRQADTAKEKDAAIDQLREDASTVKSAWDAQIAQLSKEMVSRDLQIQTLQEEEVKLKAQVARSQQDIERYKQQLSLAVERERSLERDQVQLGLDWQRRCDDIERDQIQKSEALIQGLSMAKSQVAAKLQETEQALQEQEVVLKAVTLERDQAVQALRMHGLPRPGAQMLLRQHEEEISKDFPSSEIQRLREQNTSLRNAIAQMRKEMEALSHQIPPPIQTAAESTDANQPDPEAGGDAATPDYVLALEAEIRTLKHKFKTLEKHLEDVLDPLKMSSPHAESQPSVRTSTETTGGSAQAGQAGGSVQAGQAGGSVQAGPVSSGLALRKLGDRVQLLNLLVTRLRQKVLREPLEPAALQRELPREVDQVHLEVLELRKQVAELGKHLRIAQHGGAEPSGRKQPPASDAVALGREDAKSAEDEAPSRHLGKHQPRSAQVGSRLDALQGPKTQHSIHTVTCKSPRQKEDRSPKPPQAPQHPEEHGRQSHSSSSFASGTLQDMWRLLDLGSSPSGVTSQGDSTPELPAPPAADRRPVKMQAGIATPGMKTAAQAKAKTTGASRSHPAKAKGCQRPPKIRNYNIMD
active: [2] 0.262
inactive: [1] 0.015 | [3] 0.047 | [4] -0.161 | [5] -0.139

CD81 (UniProt P60033)
inactive: [1] -0.083 | [2] -0.013 | [3] -0.035 | [4] 0.03 | [5] 0.109

COPS4 (UniProt Q9BT78)
Chain of UniProt Q9BT78 (Q9BT78 whole entry, looked up): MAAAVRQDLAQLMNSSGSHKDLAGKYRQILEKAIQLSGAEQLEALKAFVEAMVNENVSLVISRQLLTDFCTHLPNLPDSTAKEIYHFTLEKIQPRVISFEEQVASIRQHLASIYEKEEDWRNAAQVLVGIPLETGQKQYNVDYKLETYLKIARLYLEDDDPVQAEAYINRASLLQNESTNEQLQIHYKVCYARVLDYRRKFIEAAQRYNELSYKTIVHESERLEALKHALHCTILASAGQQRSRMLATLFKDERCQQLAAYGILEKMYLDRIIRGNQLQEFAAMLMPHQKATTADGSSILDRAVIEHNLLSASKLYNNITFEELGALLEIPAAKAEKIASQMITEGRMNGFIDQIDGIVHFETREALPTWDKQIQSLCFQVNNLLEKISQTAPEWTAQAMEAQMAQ
inactive: [1] 0.04 | [2] 0.023 | [3] 0.016 | [4] -0.01 | [5] -0.011

CNOT1 (UniProt A5YKK6)
inactive: [1] -0.02 | [2] 0.021 | [3] 0.031 | [4] -0.017 | [5] -0.021

CNOT7 (UniProt Q9UIV1)
inactive: [1] -0.024 | [2] -0.053 | [3] 0.068 | [4] -0.032 | [5] 0.002

CDK6 (UniProt Q00534)
inactive: [1] -0.005 | [2] -0.002 | [3] 0.005 | [4] -0.036 | [5] -0.055

COX5A (UniProt P20674)
Chain of UniProt P20674 (P20674 whole entry, looked up): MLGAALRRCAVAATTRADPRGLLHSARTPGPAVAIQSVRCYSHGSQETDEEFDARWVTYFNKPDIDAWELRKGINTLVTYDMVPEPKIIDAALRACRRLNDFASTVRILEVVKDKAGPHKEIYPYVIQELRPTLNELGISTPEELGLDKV
inactive: [1] 0.016 | [2] 0.059 | [3] 0.037 | [4] -0.075 | [5] -0.043

CETN2 (UniProt P41208)
inactive: [1] 0.027 | [2] 0.046 | [3] -0.012 | [4] 0.06 | [5] 0.08

CDK16 isoform 2 (UniProt Q00536)
Chain of UniProt Q00536 (Q00536 whole entry, looked up): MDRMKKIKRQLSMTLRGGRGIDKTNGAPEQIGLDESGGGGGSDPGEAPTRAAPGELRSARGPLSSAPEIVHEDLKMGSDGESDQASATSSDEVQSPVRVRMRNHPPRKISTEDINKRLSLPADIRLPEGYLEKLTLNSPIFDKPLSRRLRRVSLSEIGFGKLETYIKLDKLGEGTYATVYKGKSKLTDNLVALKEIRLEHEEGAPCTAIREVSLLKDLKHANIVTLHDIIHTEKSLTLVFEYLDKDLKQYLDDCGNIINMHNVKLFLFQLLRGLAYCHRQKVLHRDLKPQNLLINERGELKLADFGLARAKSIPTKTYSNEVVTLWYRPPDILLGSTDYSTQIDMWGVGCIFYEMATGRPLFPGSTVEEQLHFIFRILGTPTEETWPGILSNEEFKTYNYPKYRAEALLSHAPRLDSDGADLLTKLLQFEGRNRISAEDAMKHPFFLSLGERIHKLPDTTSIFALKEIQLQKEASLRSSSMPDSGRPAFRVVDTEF
inactive: [1] -0.009 | [2] 0.026 | [3] 0.043 | [4] -0.014 | [5] -0.074

CNN3 (UniProt Q15417)
Chain of UniProt Q15417 (Q15417 whole entry, looked up): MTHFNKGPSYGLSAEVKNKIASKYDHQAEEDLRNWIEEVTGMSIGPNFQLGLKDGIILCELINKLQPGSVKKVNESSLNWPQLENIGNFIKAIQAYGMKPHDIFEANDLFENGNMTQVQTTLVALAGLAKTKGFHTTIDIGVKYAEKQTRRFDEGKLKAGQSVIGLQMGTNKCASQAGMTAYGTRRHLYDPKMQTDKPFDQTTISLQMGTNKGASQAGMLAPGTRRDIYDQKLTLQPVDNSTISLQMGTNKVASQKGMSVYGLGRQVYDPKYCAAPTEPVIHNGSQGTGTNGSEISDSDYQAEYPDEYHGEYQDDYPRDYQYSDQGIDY
inactive: [1] -0.015 | [2] 0.18 | [3] 0.079 | [4] 0.035 | [5] 0.03

CRTC3 (UniProt Q6UUV7)
inactive: [1] -0.083 | [2] 0.044 | [3] -0.065 | [4] 0.004 | [5] 0.034

CCAR1 (UniProt Q8IX12)
inactive: [1] -0.129 | [2] 0.061 | [3] 0.043 | [4] 0.044 | [5] -0.043

CEP128 (UniProt Q6ZU80)
Chain of UniProt Q6ZU80 (Q6ZU80 whole entry, looked up): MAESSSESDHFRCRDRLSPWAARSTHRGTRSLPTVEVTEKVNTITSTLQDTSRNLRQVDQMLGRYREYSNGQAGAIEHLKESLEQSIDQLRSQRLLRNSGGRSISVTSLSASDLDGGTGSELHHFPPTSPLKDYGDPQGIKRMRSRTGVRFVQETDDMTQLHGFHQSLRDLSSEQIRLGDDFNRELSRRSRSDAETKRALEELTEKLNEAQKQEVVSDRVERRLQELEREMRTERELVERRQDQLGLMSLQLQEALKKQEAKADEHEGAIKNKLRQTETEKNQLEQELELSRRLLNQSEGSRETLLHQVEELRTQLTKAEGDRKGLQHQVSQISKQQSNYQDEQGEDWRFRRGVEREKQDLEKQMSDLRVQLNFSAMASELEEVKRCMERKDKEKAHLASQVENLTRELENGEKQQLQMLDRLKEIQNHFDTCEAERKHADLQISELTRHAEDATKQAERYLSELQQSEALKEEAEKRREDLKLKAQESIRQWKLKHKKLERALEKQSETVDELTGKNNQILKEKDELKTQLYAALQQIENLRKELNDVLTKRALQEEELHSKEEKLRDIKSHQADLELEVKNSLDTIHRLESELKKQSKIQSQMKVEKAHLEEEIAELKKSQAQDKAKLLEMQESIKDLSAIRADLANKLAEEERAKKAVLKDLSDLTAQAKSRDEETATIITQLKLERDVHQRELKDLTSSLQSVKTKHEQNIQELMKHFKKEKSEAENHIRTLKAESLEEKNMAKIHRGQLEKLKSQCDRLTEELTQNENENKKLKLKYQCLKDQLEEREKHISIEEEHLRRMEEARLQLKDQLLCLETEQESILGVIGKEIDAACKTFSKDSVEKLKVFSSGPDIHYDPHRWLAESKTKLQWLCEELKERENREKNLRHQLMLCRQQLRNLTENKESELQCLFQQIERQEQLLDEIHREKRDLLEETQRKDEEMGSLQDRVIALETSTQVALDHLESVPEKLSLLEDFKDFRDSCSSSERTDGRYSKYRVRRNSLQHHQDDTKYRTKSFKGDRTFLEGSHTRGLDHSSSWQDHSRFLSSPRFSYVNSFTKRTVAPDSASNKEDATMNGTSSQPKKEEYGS
inactive: [1] -0.039 | [2] 0.099 | [3] 0.216 | [4] 0.104 | [5] 0.041

COX5B (UniProt P10606)
inactive: [1] 0.015 | [2] 0.104 | [3] -0.006 | [4] -0.126 | [5] -0.099

CRLF3 (UniProt Q8IUI8)
inactive: [1] -0.03 | [2] 0.045 | [3] 0.087 | [4] 0.088 | [5] -0.036

CSNK2B (UniProt P67870)
inactive: [1] -0.047 | [2] 0.043 | [3] 0 | [4] -0.028 | [5] 0.018

CHD4 isoform 2 (UniProt Q14839)
inactive: [1] -0.065 | [2] 0 | [3] 0.021 | [4] 0.049 | [5] 0.032

CLSPN (UniProt Q9HAW4)
inactive: [1] 0.002 | [2] -0.009 | [3] -0.043 | [4] -0.004 | [5] 0.036

CAMK2G isoform 6 (UniProt Q13555)
inactive: [1] -0.017 | [2] 0.054 | [3] 0.044 | [4] 0.096 | [5] -0.021

CSNK2A2 (UniProt P19784)
Chain of UniProt P19784 (P19784 whole entry, looked up): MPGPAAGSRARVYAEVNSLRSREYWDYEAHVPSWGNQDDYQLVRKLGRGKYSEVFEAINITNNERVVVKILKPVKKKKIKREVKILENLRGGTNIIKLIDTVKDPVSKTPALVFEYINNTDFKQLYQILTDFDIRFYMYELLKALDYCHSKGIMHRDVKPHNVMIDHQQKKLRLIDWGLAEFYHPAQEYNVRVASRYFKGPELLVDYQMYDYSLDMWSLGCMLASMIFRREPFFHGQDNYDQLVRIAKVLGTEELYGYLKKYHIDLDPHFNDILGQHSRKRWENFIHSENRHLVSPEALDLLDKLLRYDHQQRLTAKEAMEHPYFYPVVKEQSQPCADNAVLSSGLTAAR
inactive: [1] -0.025 | [2] 0.08 | [3] 0.052 | [4] 0.028 | [5] 0.012

CIR1 (UniProt Q86X95)
inactive: [1] -0.075 | [2] -0.286 | [3] -0.241 | [4] 0.198 | [5] 0.217

CRYM-AS1 (UniProt A6NIL9)
inactive: [1] -0.295 | [2] 0.037 | [3] 0.297 | [4] -0.201 | [5] -0.002

CLN8 (UniProt Q9UBY8)
inactive: [1] 0.121 | [2] 0.042 | [3] -0.067 | [4] 0.043 | [5] -0.057

C4orf33 (UniProt Q8N1A6)
Chain of UniProt Q8N1A6 (Q8N1A6 whole entry, looked up): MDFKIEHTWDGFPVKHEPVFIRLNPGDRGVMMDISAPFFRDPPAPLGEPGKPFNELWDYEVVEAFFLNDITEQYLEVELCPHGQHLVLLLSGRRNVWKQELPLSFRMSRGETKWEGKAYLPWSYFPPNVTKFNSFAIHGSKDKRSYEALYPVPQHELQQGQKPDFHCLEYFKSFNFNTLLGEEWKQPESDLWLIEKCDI
inactive: [1] -0.041 | [2] 0.176 | [3] 0.066 | [4] 0.024 | [5] -0.003

C19orf53 (UniProt Q9UNZ5)
inactive: [1] 0.105 | [2] -0.258 | [3] -0.266 | [4] 0.203 | [5] -0.01

CLUH, A0A494C0R8
inactive: [1] -0.121 | [2] -0.004 | [3] 0.025 | [4] 0.152 | [5] 0.096

CLCN7 (UniProt P51798)
inactive: [1] -0.018 | [2] 0.024 | [3] -0.054 | [4] 0.024 | [5] -0.032
